Screens: PubChem BioAssay, several laboratories
SKKanGAS inh = inhibitors of SKKanGAS S. pyogenes growth in kanamycin (SK-promoter or general growth effect). inhibition, % at 7.5 µM. BacTiter-Glo, 6 h. 300,000 tested, 1.3% active;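 active = mean replicate score, as percent of positive control median, at least 50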;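 note: strain carries kanamycin resistance gene driven by streptokinase promoter and grows in 40 µg/ml kanamycin; loss of luminescence reflects streptokinase promoter inhibition or plain growth inhibition; 0% = median of DMSO wells and 100% = positive control at its reference dose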
tim23-1 inh = inhibits growth of tim23-1 mutant yeast | AID 463212 | inhibition, % at 20 µM | S. cerevisiae tim23-1 growth, BacTiter-Glo luminescence, 24 h | 330,000 tested, 1.3% active;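 active = growth inhibition of the mutant yeast at or above 50%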;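 note: temperature-sensitive mutant grown at 25 °C; plate controls were DMSO-treated mutant yeast for no effect and medium wells lacking yeast for full effect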
PfHsp90 yeast 2 = growth inhibition of yeast expressing Plasmodium Hsp90; 310,000 tested, 0.32% active; S. cerevisiae expressing PfHsp90, BacTiter-Glo ATP, 48 h; yeast lacking PDR1 and PDR3 efflux regulators; inhibition, % at 9.4 µM;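 active = every replicate shows inhibition above about 80%, whatever the replicate mean, limit read from the data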;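 note: 0% = DMSO neutral controls and 100% = 20 µM radicicol positive controls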
tim10-1 inh = inhibits growth of tim10-1 mutant yeast. 330,000 tested, 2.2% active. S. cerevisiae tim10-1 ts strain growth, BacTiter-Glo, 24 h. inhibition, % at 20 µM;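 active = inhibition of at least 40%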;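 note: mutant grown at 25 °C; 0% = DMSO wells with yeast and 100% = wells holding no yeast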
ATG4B inhibitor = inhibitors of human ATG4B cysteine protease | Q9Y4P1 | ATG4B cleavage of LC3-PLA2, NBD-HPC fluorescence, 1 h | inhibition, % at 8.33 µM | 340,000 tested, 0.51% active; in the data active = inhibition above about 40%
Target sequence (Q9Y4P1 whole entry, looked up): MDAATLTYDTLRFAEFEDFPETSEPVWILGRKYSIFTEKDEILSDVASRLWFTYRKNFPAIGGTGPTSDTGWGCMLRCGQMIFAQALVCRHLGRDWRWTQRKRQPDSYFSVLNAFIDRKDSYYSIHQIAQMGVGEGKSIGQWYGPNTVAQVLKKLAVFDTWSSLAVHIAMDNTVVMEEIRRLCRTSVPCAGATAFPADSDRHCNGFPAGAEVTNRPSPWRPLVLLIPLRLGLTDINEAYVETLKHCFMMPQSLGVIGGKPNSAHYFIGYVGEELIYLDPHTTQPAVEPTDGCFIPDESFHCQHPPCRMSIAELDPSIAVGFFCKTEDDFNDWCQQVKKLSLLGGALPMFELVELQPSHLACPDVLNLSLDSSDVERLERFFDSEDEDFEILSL
TIM10 inh = TIM10 yeast growth inhibition; S. cerevisiae TIM10 strain growth, BacTiter-Glo luminescence, 24 h; inhibition, % at 10 µM; 330,000 tested, 1.4% active; AID 463195;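 active = inhibition of 40% or more at the single tested concentration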;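 note: wild-type TIM10 isogenic control strain grown at permissive 25 °C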
tim10 confirm = TIM10 yeast growth inhibition, confirmed | inhibition, % at 10 µM | S. cerevisiae tim10 strain growth, BacTiter-Glo luminescence, 24 h | shares compounds with TIM10 inh | 4,600 tested, 63% active;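 active = inhibition of yeast growth at or above a set limit in either of two replicates at 10 µM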;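 note: this counterscreen used the strain with wild-type TIM10; 0% = yeast with DMSO and 100% = medium wells lacking yeast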
Starred values were filed as active, the others as inactive; u = inconclusive; x = no result shown. Sampled rows, rich in hits. Any-hit rate of the full collection: about 4.7%.

SMILES	SKKanGAS inh	tim23-1 inh	PfHsp90 yeast 2	tim10-1 inh	ATG4B inhibitor	TIM10 inh	tim10 confirm
COc1cccc(/C=N/NC(=O)c2cc(-c3ccccn3)nc3ccccc23)c1O	x	25	22	19	-2	45*	7
O=C(O)c1cc(N/N=C/c2c(O)ccc3ccccc23)ccc1Cl	10	21	-56	19	10	-7	x
COc1ccc(CNC(=S)Nc2cc(C)cc(C)c2)cc1	1	15	-3	27	-1	41*	-15
CCn1c(CCNC(=O)c2ccco2)nc2ccccc21	1	-1	-13	3	-2	-23	x
OCCCn1c(-c2ccccc2)csc1=Nc1ccccc1	-3	42	3	3	12	-6	x
C=CCn1c(SCc2ccc3nonc3c2)nnc1-c1cccs1	6	26	-1	38	11	48*	26*
Cc1sc2ncnc(N/N=C/c3ccc(O)cc3)c2c1C	-2	21	-2	7	4	15	x
CCC1=NN2C(=N)/C(=C\c3cccn3-c3ccc(OC)cc3)C(=O)N=C2S1	21	20	7	31	12	34	x
COc1ccccc1CNC(=O)c1cc(S(=O)(=O)N2CCOCC2)cn1C	0	12	-10	3	-23	-2	x
COc1ccc(-c2cc(=Nc3ccc(C)cc3)c3ccccc3o2)cc1	17	48	-6	37	-1	55*	47*
COc1cc(CCC(=O)N2CCN(c3ccc(N4CCOCC4)nn3)CC2)cc(OC)c1OC	-4	11	x	8	x	-3	x
COc1cc(NC(=O)CSc2cc(C)c3cc(C)cc(C)c3n2)c(C(=O)O)cc1OC	44	40	7	10	-1	45*	18*
Cc1ccc(NC(=O)CN(C)C(=O)COc2c(Cl)cc(Cl)c3ccc(C)nc23)cc1	11	47	2	34	-19	40*	-1
Cn1c(NCc2ccccc2Cl)nc2ccccc21	5	-3	-35	16	4	-3	x
CC1(C)CC2CC(C)(CN2S(=O)(=O)c2ccc(N)cc2)C1 (stereo unspecified)	-4	40	33	39	-9	54*	28
CC(C)=CCc1c(O)ccc2c1OC(c1ccc(O)c(O)c1)CC2=O (stereo unspecified)	4	9	-3	1	-15	2	x
O=C(Nc1ccc2c(c1)nc1n2CCSC1)c1ccccc1	2	40	-1	39	-9	66*	67*
O=C(Nc1ccc2nc(-c3ccccc3)[nH]c2c1)c1ccco1	-7	44	x	4	-7	50*	25
COc1ccc(C(=O)Nc2ccc3c(c2)nc2n3CCSC2)cc1	-4	35	x	11	-9	51*	42*
CC(=O)Nc1ccc(N2CCOCC2)c(Cl)c1	-4	1	-1	3	-4	14	x
COc1cc2[nH]c(=O)n(C3CCCCC3)c(=O)c2cc1OC	-5	4	-9	13	-11	12	x
O=C(N/N=C/c1ccccc1)NC1CCCCC1	-5	24	8	19	-1	7	x
CC(OC(=O)c1ccc([N+](=O)[O-])s1)C(=O)Nc1ncc(Cl)cc1Cl (stereo unspecified)	11	23	-3	24	-18	44*	2
O=C(NC(=S)Nc1ccccc1N1CCOCC1)c1ccc([N+](=O)[O-])cc1	1	19	-22	8	-1	13	x
Cc1ccc(-c2cc(C(=O)NC3=NCCS3)c3ccccc3n2)cc1C	-8	x	-8	x	18	x	x
SMILES	SKKanGAS inh	tim23-1 inh	PfHsp90 yeast 2	tim10-1 inh	ATG4B inhibitor	TIM10 inh	tim10 confirm
O=C(CSc1nncs1)NC(=O)Nc1ccc2c(c1)OCCO2	-4	12	-10	22	-2	-2	x
COc1ccc2nc(NC(=O)C3CCN(S(=O)(=O)c4cccc5nsnc45)CC3)sc2c1	x	18	-9	19	-15	40*	-24
COc1ccc(Nc2ccc3c(c2)=NC2(CCCCC2)[N+]=3[O-])cc1	7	36	x	37	-1	47*	4
CCC(C)(C)C1CCc2[nH]nc(C(=O)N/N=C(\C)c3ccco3)c2C1 (stereo unspecified)	3	47	-5	31	2	45*	25
COc1ccccc1C1CC(c2ccccc2)=NN1C(=S)Nc1ccccc1 (stereo unspecified)	6	30	0	16	-15	41*	26
CSc1ccc(S(=O)(=O)Nc2ccc3c4c(cccc24)CC3)cc1	29	45	x	30	24	42*	20
O=c1c(Cl)c(N2CCCCC2)cnn1-c1nc2ccccc2[nH]1	27	39	39	4	1	9	x
COc1ccc(C=C(c2nc3ccccc3s2)c2nc3ccccc3s2)cc1O	14	35	38	30	14	30	x
CSc1nc2sc3c(c2c(=S)[nH]1)CC(C)(C)OC3	25	40	-24	37	-2	43*	44*
CC1Cc2ccccc2N1C1=NS(=O)(=O)c2ccccc21 (stereo unspecified)	5	31	1	28	1	42*	10
CCc1nnc(N/N=C/c2cc(Br)c(O)cc2O)n1N	0	4	-8	5	3	2	x
O=c1[nH]c(SCc2ccccc2Cl)nc2c1CCCC2	5	25	-4	28	18	24	x
COc1cccc(N(CC(=O)O)S(=O)(=O)c2ccccc2)c1	5	11	8	14	-6	14	x
COc1ccc(N2C(=O)C3C4c5ccccc5C(C=Nc5ccc(C)cc5C)(c5ccccc54)C3C2=O)cc1 (stereo unspecified)	-1	46	-30	34	-11	53*	45*
COc1ccc(-c2[nH]ncc2N=Nc2cc(C)cc(C)c2)cc1	u	2	-15	32	-10	17	x
O=C1c2ccccc2C(=O)C1c1ccc2ccccc2n1	24	26	x	31	-11	58*	46*
COC(=O)c1ccc(C(=O)N(Cc2ccccc2)c2ccccc2)cc1	4	16	-15	15	8	46*	-7
Nc1c(Cl)c(Cl)nc(C(=O)OCC(=O)NCc2ccccc2)c1Cl	x	11	x	7	1	-24	x
CCOCCCNC(=O)C1(O)c2ccccc2NC(=O)N1c1ccc(C)c(C)c1 (stereo unspecified)	4	9	-10	-12	-8	6	x
COc1ccc(CCCC(=O)N/N=C/c2cccc(OC)c2O)cc1C	75*	35	-4	6	-5	55*	-10
Cc1nnsc1C(=O)NC(C)c1ccccc1 (stereo unspecified)	2	-5	8	-8	3	-20	x
